We go through 40 compounds from PubChem BioAssay (NCATS).

The structures appear in SMILES notation. Inconclusive results are not listed. Entries that show only a call come without a potency. The source made the active and inactive calls. Calls follow the shape of the dose curve; as a rule, active = well fitted cell-killing curve with a large enough effect; inconclusive = small, poorly fitted or top-dose-only effect; inactive = no such curve, though single readings can be large or run the other way. Where a SMILES comes first, the peptide text is derived from it.

The nature of the experiment: qHTS of pediatric cancer cell lines to identify multiple opportunities for drug repurposing: Primary screen for Rh30 cells (AID 1347107). Also: nearly all actives have a fitted effect of over 75% in size. The following applies: Rh30 rhabdomyosarcoma viability, CellTiter-Glo luminescence, 48 h; series mostly up to 46 µM. The text has this: Drug repurposing or repositioning has been offered as a strategy for drug development in oncology programs. This approach has special potential for childhood cancers and other rare or orphan diseases, where the expected return on new drug development has been a disincentive to pharmaceuticals.
In this project we exploit the poly-pharmacology of drugs to discover new indications via phenotypic screening of a panel of 19 well-characterized cell lines derived from solid tumors seen in children and adolescents. The goal is to identify approved drugs with previously unrecognized anticancer properties that has the potential to reveal new mechanisms and biological processes involved in carcinogenesis or drug resistance. We employed a titration-based paradigm (quantitative high-throughput screening or qHTS), where all compounds were tested at multiple concentrations for their effect on cell viability. Concentration-response curves (CRCs) were derived directly from the primary screen, and both potency and efficacy values were used to identify compounds with robust bioactivity profiles. We screened the NIH Chemical Genomics Center (NCGC) Pharmaceutical Collection (NPC) and Mechanism Interrogation Plate (MIPE) small molecule collections of approved and investigational compounds against these cell lines; and measured metabolically active cells after 48 hours of compound treatment as a proxy for cell viability.
Assay Submitter: Nathalia J. Martinez, National Center for Advancing Translational Sciences, National Institutes of Health, Rockville, MD, USA; email: natalia.martinez@nih.gov
[1] Shen, M et al. Quantitative high-throughput phenotypic screening of pediatric cancer cell lines identifies multiple opportunities for drug repurposing. Oncotarget 2017 Dec 19;9(4):4758-4772. PMID 29435139.
The cells were obtained from University of North Carolina (UNC), Pediatric Preclinical Testing Program (PPT), and Coriell Institute (CI).
qHTS cell viability assay:
Cells were assayed in growth media at a density of 500-1,000 cells/well. Five microliters of cells were dispensed into 1,536-well, white, solid-bottom, TC-treated plates (Greiner Bio One) using a multidrop dispenser and incubated at 37 degrees C, 5% CO2, under a humidified atmosphere for 5 hours. Twenty-three nanoliters of compounds and controls (neutral control DMSO or positive control bortezomib at final concentration of 2.3 µM) were subsequently transferred by Kalypsys pintool. For primary screens, the MIPE collection was tested at 11-point dilutions (final concentrations range from 0.78 nM to 46 µM) and the NPC collection at 8-point dilutions (final concentrations range from 0.59 nM to 46 µM). Compounds tested in follow-up screens were assayed at 11-point dilutions. Cells were incubated for 48 hours, followed by addition of 3 µL of CellTiter-Glo (Promega). After a 15 min incubation at room temperature, samples were analyzed for luminescence intensity using a ViewLux High-throughput CCD imager equipped with clear filters.
In general terms: qHTS replaces the single test concentration by a dilution series.
Turning to `CC(=O)N[C@@H](CO)C(=O)N[C@@H](CC(=O)O)C(=O)N[C@@H](CCCCN)C(=O)N1CCC[C@H]1C(=O)O` (Ac-SDKP-OH), the Potency entry is “inactive”. To `O=C(OCC(O)CO)c1ccccc1Nc1ccnc2c(C(F)(F)F)cccc12` (stereo not given) belongs “inactive”. With `COc1ccc(CCC(C)=O)cc1` the entry was “inactive”. `c1ccc2occc2c1`: the Potency result was “inactive”. To `CNC(=O)c1cnn(-c2nc(N)c3ncn([C@@H]4O[C@H](CO)[C@@H](O)[C@H]4O)c3n2)c1` belongs “inactive”. In the case of `O=P(O)(O)OCC(O)CO` (stereo not given), the Potency result is “inactive”.

For the compound `C#Cc1ccc(-c2ccccc2F)cc1`, the Potency result was “inactive”. With `COc1cc(OC)nc(O[C@H](C(=O)O)C(OC)(c2ccccc2)c2ccccc2)n1`, the Potency result is “inactive”. With `CCN(CC)C(=O)C1CN2CCc3cc(OC)c(OC)cc3C2CC1OC(C)=O` (stereo not given) the entry was “inactive”; with `CO/N=C(/C(=O)N[C@@H]1C(=O)N2C(C(=O)OCOC(=O)C(C)(C)C)=C(C)CS[C@H]12)c1csc(N)n1`, “inactive”; with `CC(=O)c1cc2ccccc2s1`, “inactive”. As for `O=C(O)c1[nH]n(-c2ccc(S(=O)(=O)O)cc2)c(=O)c1N=Nc1ccc(S(=O)(=O)O)cc1`, the Potency result is “inactive”. Take `COC(=O)c1cc(S(N)(=O)=O)ccc1OC`: the Potency entry was “inactive”. With `CCCCCCCC(=O)[O-].CCCCCCCC(=O)[O-].[Zn+2]` the entry was “inactive”. Take `CCn1ccc(NS(=O)(=O)c2ccc(N)cc2)nc1=O`: the Potency entry is “inactive”. With `COc1ccc2c(c1)CCCC2=O` the entry was “inactive”; with `O=C(CCOCCOCCOCCOCCC(=O)Nc1c(I)cc(I)c(C(=O)O)c1I)Nc1c(I)cc(I)c(C(=O)O)c1I`, “inactive”.

Turning to `O=C(c1ccco1)N1CCNCC1`, the Potency result was “inactive”. With `O=C1Nc2cc(Cl)ccc2Oc2ccccc21` the entry was “inactive”; with `Cc1c(F)cc2c(=O)c(C(=O)O)cn3c2c1CCC3C` (stereo not given), “inactive”; with `COc1c(N2C[C@@H]3CCCN[C@@H]3C2)c(F)cc2c(=O)c(C(=O)O)cn(C3CC3)c12`, “inactive”. Take `CC(C)(C)c1cc(C=O)cc(C(C)(C)C)c1O`: the Potency entry was “inactive”. For the compound `Nc1nc2ccccc2n1Cc1ccc(F)cc1`, the Potency entry was “inactive”. Take `CCC(=O)Oc1ccc2c(c1)CC[C@@H]1[C@@H]2CC[C@@]2(C)[C@H]1C[C@@H](OC(=O)CC)[C@@H]2OC(=O)CC`: the Potency entry is “inactive”.

For `Oc1ccccc1`, the Potency entry was “inactive”. For `CCN(CC)CC(=O)OCC(=O)[C@@]1(O)CC[C@H]2[C@@H]3CCC4=CC(=O)CC[C@]4(C)[C@H]3[C@@H](O)C[C@@]21C`, the Potency result is “inactive”.

For `C[N+]1(CC2COC(c3ccccc3)(c3ccccc3)O2)CCCCC1` (stereo not given), the Potency result was “inactive”. With `CC1(C)O[C@@H]2C[C@H]3[C@@H]4C[C@H](F)C5=CC(=O)C=C[C@]5(C)[C@@]4(F)[C@@H](O)C[C@]3(C)[C@]2(C(=O)CO)O1` the entry was “inactive”; with `Cc1ccc(C(=O)C(=O)O)cc1C`, “inactive”. With `c1ccc2c(c1)CCc1ccccc1N2` the entry was “inactive”. To `c1ccc(C(O[C@H]2CCCN(CCc3ccc4c(c3)OCO4)C2)c2ccccc2)cc1` belongs “inactive”; to `CC(=O)Oc1ccc(C2(c3ccc(OC(C)=O)cc3)Oc3ccccc3NC2=O)cc1`, “inactive”; to `Nc1c(NC/C=C\COc2cc(CN3CCCCC3)ccn2)c(=O)c1=O`, “inactive”. Consider `CCCN(CCC)C(=O)C(CCC(=O)OCCCN1CCN(CCOC(=O)Cc2c(C)n(C(=O)c3ccc(Cl)cc3)c3ccc(OC)cc23)CC1)NC(=O)c1ccccc1` (stereo not given), for which the Potency result is “inactive”. To `Cc1nc(N)nc(N)c1-c1ccc(Cl)c(Cl)c1` belongs “inactive”.

Turning to `CC(=O)N(CC(O)CO)c1c(I)c(C(=O)NCCO)c(I)c(C(=O)NCC(O)CO)c1I` (stereo not given), the Potency result is “inactive”. With `CCCCNc1ccc(C(=O)OCCN(CC)CC)cc1` the entry was “inactive”.

With `COc1c(C)c2c(c(O)c1C/C=C(\C)CCC(=O)OCCN1CCOCC1)C(=O)OC2`, the Potency result was “inactive”. To `C[C@H]1C[C@@H]2[C@H]([C@@H](O)C[C@@]3(C)[C@H]2CC[C@]3(O)C(=O)CO)[C@@]2(C)C=CC(=O)C=C12` belongs “inactive”; to `CCCCOC(=O)CCCCCCCCC(=O)OCCCC`, “inactive”.
